Calls of active or inactive are those of the source. The rule behind the calls is not given here.
Assay: qHTS profiling of the MIPE4 collection as inhibitors of Plasmodium falciparum (HB3) proliferation (AID 743347);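 note: plate controls were DMSO vehicle wells for no effect and artemisinin wells for full effect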
Conditions: P. falciparum HB3 in erythrocytes, SYBR Green DNA, 72 h; at 28.5 µM (top of the series)
Procedure, shortened: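 Parasite DNA was quantified by SYBR Green I fluorescence (ex 485, em 535 nm) after overnight lysis in saponin/Triton buffer at room temperature. Cultures at 0.3% parasitemia and 2.5% hematocrit were first exposed to compound for 72 h at 37 C; signals were normalised to artemisinin (0.29 uM) and vehicle wells.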

SMILES | growth, % of control
C=CCON=C(C[C@H]1O[C@@H]2O[C@]3(C)CC[C@@H]4[C@H](C)CC[C@@H]([C@H]1C)[C@@]24OO3)[C@H]1O[C@@H]2O[C@]3(C)CC[C@H]4[C@H](C)CC[C@@H]([C@@H]1C)[C@@]24OO3 | 64.2%
COc1ccc2c(c[n+](C)c3c4cc5c(cc4ccc23)OCO5)c1OC | 104%
CC[C@H](CO)Nc1nc(NCc2ccccc2)c2ncn(C(C)C)c2n1 | 47.3%
Cc1nc(-c2ccc(-c3ccc(C(=O)N4CCc5cc6c(cc54)C4(CCN(C)CC4)CO6)cc3)c(C)c2)no1 | 43.5%
Nc1nc(-c2nn(Cc3ccccc3F)c3ncccc23)nc(N)c1N1CCOCC1 | 51.5%
O=C(Oc1ccc([N+](=O)[O-])cc1)N1CCC(C(O)(c2ccc3c(c2)OCO3)c2ccc3c(c2)OCO3)CC1 | 77.1%
COc1ccc2c(c1)CC[C@H]1[C@@H]2CC[C@]2(C)[C@@H](NCCCCCCN3C(=O)C=CC3=O)CC[C@H]12 | 77.6%
CCCCN1CCC(CNC(=O)c2c3n(c4ccccc24)CCCO3)CC1 | 32.4%
CC(=O)Nc1ccc(OC[C@](C)(O)C(=O)Nc2ccc([N+](=O)[O-])c(C(F)(F)F)c2)cc1 | 91.2%
Cc1ccccc1-n1c(Cn2cnc3c(N)ncnc32)nc2cccc(C)c2c1=O | 2.42%

Assay: Immunotoxin (HA22) sensitization/mitigation study. Vehicle arm (PBS) (AID 1159510); note: potency is the fitted concentration of half-maximal effect
Conditions: cancer cells viability with PBS vehicle (HA22 study); series mostly up to 46.1 µM

SMILES | Potency
C=CCON=C(C[C@H]1O[C@@H]2O[C@]3(C)CC[C@@H]4[C@H](C)CC[C@@H]([C@H]1C)[C@@]24OO3)[C@H]1O[C@@H]2O[C@]3(C)CC[C@H]4[C@H](C)CC[C@@H]([C@@H]1C)[C@@]24OO3 | 0.0166 µM (active)
CCN1CCN(CC(=O)Nc2ccc(-c3cccc4c(=O)cc(N5CCOCC5)oc34)c3sc4ccccc4c23)CC1 | 0.935 µM (active)
COc1ccc2c(c[n+](C)c3c4cc5c(cc4ccc23)OCO5)c1OC | 1.32 µM (active)
C=C1C(=CC=C2CCCC3(C)[C@@H]([C@H](C)C=CC=CC(O)(CC)CC)CC[C@@H]23)C[C@@H](O)C[C@@H]1O (some centres not stated) | 23.5 µM (active)
CN1C(=O)C(Cc2c[nH]c3ccccc23)NC1=S (configuration not stated) | inactive
CC(C)[C@]12O[C@H]1[C@@H]1O[C@]13[C@]1(O[C@H]1C[C@H]1C4=C(CC[C@@]13C)C(=O)OC4)[C@@H]2O | 0.0042 µM (active)
CC[C@H](CO)Nc1nc(NCc2ccccc2)c2ncn(C(C)C)c2n1 | 20.9 µM (active)
CC1(O)CC(c2nc(-c3ccc4ccc(-c5ccccc5)nc4c3)c3c(N)nccn23)C1 (configuration not stated) | 29.6 µM (active)
CCCCCCCCCCCCCCCCCCOP(=O)([O-])OC1CC[N+](C)(C)CC1 | inactive
Cc1nc(-c2ccc(-c3ccc(C(=O)N4CCc5cc6c(cc54)C4(CCN(C)CC4)CO6)cc3)c(C)c2)no1 | 23.5 µM (active)
OCCn1cc(-c2ccc3c(c2)CCC3=NO)c(-c2ccncc2)n1 | inactive
CC(NCc1ccc2c(c1)nc(NC(=O)c1ccc(-c3cn[nH]c3)s1)n2CC(C)(C)O)C(C)(C)C (configuration not stated) | 0.0469 µM (active)
Cc1cc(-c2ccc(CC(=O)Nc3ccc(-c4cccnc4)cc3)cc2)ccn1 | 18.7 µM (active)
NC(=O)Nc1cc(-c2ccc(CN3CCOCC3)c(F)c2)sc1C(=O)N[C@H]1CCCNC1 | 0.0418 µM (active)
Cc1c(CN2CCN(C(=O)C(C)C)CC2)sc2c(N3CCOCC3)nc(-c3cnc(N)nc3)nc12 | 0.0935 µM (active)
Nc1nc(-c2nn(Cc3ccccc3F)c3ncccc23)nc(N)c1N1CCOCC1 | inactive
Cn1cc(-c2ccc3nnc(Sc4ccc5ncccc5c4)n3n2)cn1 | inactive
O=C(Oc1ccc([N+](=O)[O-])cc1)N1CCC(C(O)(c2ccc3c(c2)OCO3)c2ccc3c(c2)OCO3)CC1 | 5.26 µM (active)
COc1ccc2c(c1)CC[C@H]1[C@@H]2CC[C@]2(C)[C@@H](NCCCCCCN3C(=O)C=CC3=O)CC[C@H]12 | 20.9 µM (active)
CCCCN1CCC(CNC(=O)c2c3n(c4ccccc24)CCCO3)CC1 | inactive
CC(=O)Nc1ccc(OC[C@](C)(O)C(=O)Nc2ccc([N+](=O)[O-])c(C(F)(F)F)c2)cc1 | inactive
Cc1ccccc1-n1c(Cn2cnc3c(N)ncnc32)nc2cccc(C)c2c1=O | 23.5 µM (active)
O=C(O)c1ccc2cc(-c3ccc(O)c(C45CC6CC(CC(C6)C4)C5)c3)ccc2c1 | 0.0935 µM (active)
CC(C)(C(=O)NCC(F)(F)C(F)(F)F)C(=O)N[C@@H]1C(=O)Nc2ccccc2-c2ccccc21 | inactive

Assay: Immunotoxin (SS1P) sensitization/mitigation study. Vehicle arm (DMEM) (AID 1159513); note: potency is the fitted concentration of half-maximal effect
Conditions: cell viability with vehicle (DMEM); series mostly up to 46.1 µM

SMILES | Potency
C=CCON=C(C[C@H]1O[C@@H]2O[C@]3(C)CC[C@@H]4[C@H](C)CC[C@@H]([C@H]1C)[C@@]24OO3)[C@H]1O[C@@H]2O[C@]3(C)CC[C@H]4[C@H](C)CC[C@@H]([C@@H]1C)[C@@]24OO3 | 0.235 µM (active)
O=C1CCCC2=C1C(c1[nH]ncc1Cl)N=C(Nc1nc3ccccc3o1)N2 (configuration not stated) | inactive
CCN1CCN(CC(=O)Nc2ccc(-c3cccc4c(=O)cc(N5CCOCC5)oc34)c3sc4ccccc4c23)CC1 | 1.66 µM (active)
CC#C[C@]1(O)CC[C@H]2[C@@H]3CCC4=CC(=O)CCC4=C3[C@H](c3ccc(N(C)C)cc3)C[C@@]21C | 23.5 µM (active)
COc1ccc2c(c[n+](C)c3c4cc5c(cc4ccc23)OCO5)c1OC | 8.33 µM (active)
COc1cc(Nc2ncc3c(n2)-c2ccc(Cl)cc2C(c2c(F)cccc2OC)=NC3)ccc1C(=O)O | inactive
C=C1C(=CC=C2CCCC3(C)[C@@H]([C@H](C)C=CC=CC(O)(CC)CC)CC[C@@H]23)C[C@@H](O)C[C@@H]1O (some centres not stated) | 20.9 µM (active)
CN1C(=O)C(Cc2c[nH]c3ccccc23)NC1=S (configuration not stated) | inactive
CC(C)[C@]12O[C@H]1[C@@H]1O[C@]13[C@]1(O[C@H]1C[C@H]1C4=C(CC[C@@]13C)C(=O)OC4)[C@@H]2O | 0.0074 µM (active)
CC[C@H](CO)Nc1nc(NCc2ccccc2)c2ncn(C(C)C)c2n1 | 23.5 µM (active)
CC1(O)CC(c2nc(-c3ccc4ccc(-c5ccccc5)nc4c3)c3c(N)nccn23)C1 (configuration not stated) | 18.7 µM (active)
CCCCCCCCCCCCCCCCCCOP(=O)([O-])OC1CC[N+](C)(C)CC1 | inactive
Cc1nc(-c2ccc(-c3ccc(C(=O)N4CCc5cc6c(cc54)C4(CCN(C)CC4)CO6)cc3)c(C)c2)no1 | 26.4 µM (active)
OCCn1cc(-c2ccc3c(c2)CCC3=NO)c(-c2ccncc2)n1 | inactive
Cc1cccc(-c2[nH]ncc2-c2ccc3ncccc3n2)n1 | inactive
NC(=O)c1ccc(N(C(N)=O)c2c(F)cccc2F)nc1-c1ccc(F)cc1F | inactive
CC(C)(C)C(=O)Oc1ccc2c(c1)nc(NC(=O)c1cccc([N+](=O)[O-])c1)n2CCCO | inactive
CN(NC(=O)CC(=O)NN(C)C(=S)c1ccccc1)C(=S)c1ccccc1 | inactive
CC(NCc1ccc2c(c1)nc(NC(=O)c1ccc(-c3cn[nH]c3)s1)n2CC(C)(C)O)C(C)(C)C (configuration not stated) | 0.0418 µM (active)

SMILES | Potency
Cc1cc(-c2ccc(CC(=O)Nc3ccc(-c4cccnc4)cc3)cc2)ccn1 | 18.7 µM (active)
Cc1cnc(Nc2ccc(OCCN3CCCC3)cc2)nc1Nc1cccc(S(=O)(=O)NC(C)(C)C)c1 | inactive
NC(=O)Nc1cc(-c2ccc(CN3CCOCC3)c(F)c2)sc1C(=O)N[C@H]1CCCNC1 | 0.209 µM (active)
Cc1c(CN2CCN(C(=O)C(C)C)CC2)sc2c(N3CCOCC3)nc(-c3cnc(N)nc3)nc12 | 0.0469 µM (active)
COc1ccc(-c2c(-c3ccc(O)cc3O)n[nH]c2C)cc1 | 16.6 µM (active)
Nc1nc(-c2nn(Cc3ccccc3F)c3ncccc23)nc(N)c1N1CCOCC1 | inactive
Cn1cc(-c2ccc3nnc(Sc4ccc5ncccc5c4)n3n2)cn1 | inactive
Cc1cc(-c2nnc3n2CCCCC3)c(C)n1-c1ccc(F)cc1 | 0.332 µM (active)
O=C(Oc1ccc([N+](=O)[O-])cc1)N1CCC(C(O)(c2ccc3c(c2)OCO3)c2ccc3c(c2)OCO3)CC1 | inactive
COc1ccc2c(c1)CC[C@H]1[C@@H]2CC[C@]2(C)[C@@H](NCCCCCCN3C(=O)C=CC3=O)CC[C@H]12 | 20.9 µM (active)
CCCCN1CCC(CNC(=O)c2c3n(c4ccccc24)CCCO3)CC1 | inactive
COc1cc(N2CCC(N3CCN(C)CC3)CC2)ccc1Nc1ncc(Cl)c(Nc2ccccc2S(=O)(=O)C(C)C)n1 | 5.26 µM (active)
O=C(Nc1cc(Cl)cc2c1[nH]c1cnccc12)c1cccnc1 | 13.2 µM (active)
CC(=O)Nc1ccc(OC[C@](C)(O)C(=O)Nc2ccc([N+](=O)[O-])c(C(F)(F)F)c2)cc1 | inactive
Clc1ccc(-c2nc3sccn3c2C=NOCc2ccc(Cl)c(Cl)c2)cc1 | inactive
CC(=O)NCCC(=O)N[C@@H](CCC(N)=O)C(=O)N[C@@H](CO)C(=O)N[C@@H](CCC(N)=O)C(=O)N[C@@H](CCC(N)=O)C(=O)N[C@H](C(=O)N[C@@H](Cc1ccccc1)C(=O)N[C@]1(C)CCCCCCC=CCCC[C@@](C)(C(=O)N[C@@H](CCC(N)=O)C(=O)N[C@@H](CC(N)=O)C(N)=O)NC(=O)[C@H](CC(C)C)NC(=O)[C@H](CC(C)C)NC(=O)[C@@H](CCCNC(=N)N)NC(=O)[C@H](Cc2c[nH]c3ccccc23)NC(=O)[C@H](CC(C)C)NC(=O)[C@H](CC(N)=O)NC1=O)[C@H](C)O | inactive
O=C(O)c1ccc2cc(-c3ccc(O)c(C45CC6CC(CC(C6)C4)C5)c3)ccc2c1 | 18.7 µM (active)
CC(C)=CCCC(C)=CCCC(C)=CCSc1ccccc1C(=O)O | inactive
CC(C)(C(=O)NCC(F)(F)C(F)(F)F)C(=O)N[C@@H]1C(=O)Nc2ccccc2-c2ccccc21 | inactive

— PubChem BioAssay (NCATS)
